The sample as a whole holds a higher share of hits than the screen did.
VHR inh color: VHR1 (DUSP3) phosphatase inhibition. P51452. recombinant VHR phosphatase, colorimetric substrate read-out. inhibition, % at 20 µM. actives 0.7% (n = 50,000); in the data active means inhibition above about 60%
Target sequence (P51452 whole entry, looked up): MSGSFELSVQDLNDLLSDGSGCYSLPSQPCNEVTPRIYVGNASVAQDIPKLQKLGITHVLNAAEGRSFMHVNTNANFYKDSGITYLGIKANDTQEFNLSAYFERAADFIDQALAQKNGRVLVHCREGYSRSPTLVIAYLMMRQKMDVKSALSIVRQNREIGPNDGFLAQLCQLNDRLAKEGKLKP
* hit, by the source's call.

SMILES	VHR inh color
COc1ccc(/C=C2\SC(=S)N(CCS(=O)(=O)O)C2=O)cc1	67*
O=C(/C=C/c1ccco1)NCCCCNC(=O)/C=C/c1ccco1	26
CS(=O)(=O)N1CCN(C(=O)c2cccs2)CC1	-13
O=C1NN(c2ccccc2)C(=O)/C1=C/c1ccc(-c2ccccc2)o1	111*
O=C(O)C1C2CC/C=C\CC/C=C/CCC21 (stereo not given)	18
Cc1ccc(C)c(NC(=O)c2cccc(F)c2)c1	-12
O=C1CC(c2ccccc2)CC2=C1C(c1ccc(F)c(Br)c1)Nc1ccccc1N2 (stereo not given)	-6
CCOC(=O)C1(C)C=C(Nc2ccc(S(=O)(=O)Nc3nccs3)cc2)C(=O)N1c1ccccc1 (stereo not given)	-3
CC1(CC2C(CC(N)=O)C2(C)C)OCCO1 (stereo not given)	2
Cc1cccc(NC(=O)C(C)Oc2ccccc2)c1C (stereo not given)	-39
Cc1cc(/C=C2/SC(=O)NC2=O)c(C)n1-c1cccc(Cl)c1	-3
CCOC(=O)c1c(N)sc2c1CCC(c1ccccc1)C2 (stereo not given)	94*
Cc1c(Cl)ccc2c1NC(C(=O)O)C1CC=CC21 (stereo not given)	84*
CCOC(=O)c1sc(Nc2ccccc2)nc1-c1ccc([N+](=O)[O-])cc1	23
CC(=O)Nc1ccc(C2Nc3cc(C)c(C)cc3NC3=C2C(=O)CC(C)(C)C3)cc1 (stereo not given)	100*
Cc1cccc(C)c1-n1c(C)cc(/C=N/NC(=O)c2ccncc2)c1C	14
Cc1ccc(/C=N/N=C2\NC(=O)C(C)S2)cc1 (stereo not given)	-1
CCc1ccc(OCC(=O)Nc2ccccc2C(F)(F)F)cc1	112*
COc1ccc(C2Nc3ccc(C(=O)c4ccccc4)cc3NC3=C2C(=O)CCC3)c(OC)c1 (stereo not given)	68*
O=C1NC(=Nc2ccccc2)S/C1=C/c1ccc(-c2cccc(Br)c2)o1	-16
Cc1ccc(C)n1-c1cc(C(=O)O)ccc1Cl	83*
COc1cc2nc(C)sc2cc1OC	-17
Cc1ccc([N+](=O)[O-])cc1/C=C1/C=C(c2ccccc2)OC1=O	96*
C=CCN1C(=O)/C(=C\c2ccc(OCc3ccccc3)c(OCC)c2)SC1=S	-4
CC(C)c1ccc(N2C(=O)NC(=O)/C(=C/c3ccc([N+](=O)[O-])o3)C2=O)cc1	85*
SMILES	VHR inh color
COc1ccccc1N1C(=O)NC(=O)/C(=C\c2cc3ccccc3n2C)C1=O	36
CO/N=C(/C(=O)O)c1cn2ccccc2n1	-4
COc1ccc(/C=C2\SC(=S)N(CCC(=O)OC3CCCCC3)C2=O)cc1	-7
C=CCN1C(=O)/C(=C\c2ccc(-c3ccc([N+](=O)[O-])cc3Cl)o2)C(=O)NC1=S	18
CC(C)CCOC(=O)c1ccc2c3c(onc13)-c1ccccc1C2=O	-16
Cc1ccccc1C(=O)NNC(=O)c1ccc(Cl)cc1	2
CCN1C(=O)/C(=C\c2cc(Cl)c(OCc3ccccc3)c(OC)c2)SC1=S	3
CCN1C(=O)/C(=C\c2cc(Br)ccc2OCCOc2cccc(OC)c2)SC1=S	1
COc1ccc(N2C(=O)C=CC2=O)cc1	32
CC(C)C1=NN2C(=N)/C(=C/c3ccc(Sc4ccc(Cl)cc4)o3)C(=O)N=C2S1	110*
CN1C(=O)NC(=O)/C(=C\c2ccc(N3CCCC3)cc2)C1=O	2
CCCC1=NN2C(=N)/C(=C/c3ccccc3C)C(=O)N=C2S1	-2
Cc1nc(N)sc1-c1csc(Nc2ccc(S(N)(=O)=O)cc2)n1	26
CC(C)C1=NN2C(=N)/C(=C/c3cc(Cl)ccc3OCc3ccccc3)C(=O)N=C2S1	27
COc1ccccc1NC(=O)CCN1C(=O)S/C(=C/c2ccc(OC)c(OC)c2)C1=O	-5
CCOC(=O)C1=C(O)/C(=C/c2ccc(Cl)cc2)SC1=Nc1cccc2ccccc12	5
O=C1CC(c2ccc3c(c2)OCO3)CC2=C1C(c1ccc(-c3ccccc3)cc1)Nc1ccccc1N2 (stereo not given)	115*
COc1ccc2c(c1)C1C=CCC1C(C(=O)O)N2 (stereo not given)	23
CCOC(=O)c1c(N)sc2c1CCN(Cc1ccccc1)C2	96*
CCOc1ccc2c(c1)C(=C1SC(C(=O)OC)=C(C(=O)OC)S1)C(=S)C(C)(C)N2C(=O)c1cccc(OC)c1	-6
Cc1cc(C)cc(-n2c(C)cc(C=C3SC(=S)NC3=O)c2C)c1	-5
CCN(CC)C(=O)c1sc(NC(=O)COc2ccc3ccccc3c2)c(C(=O)OC(C)C)c1C	1
Cc1ccc2c(c1)-c1c(ssc1=S)C(C)(C)N2C(=O)COc1nc2ccccc2s1	-56
Cc1c(Br)c([N+](=O)[O-])nn1CC(=O)NC1CCCCC1	-10
CC(=O)c1ccc(NC(=O)CSc2nc(C)cc(=O)[nH]2)cc1	-54
SMILES	VHR inh color
CC(=O)c1ccc(-n2c(C)ccc2C)cc1	11
O=C(Nc1ccccc1Cl)c1cc(-c2ccco2)nc2ccccc12	-17
O=C1OC(c2ccccc2)=C/C1=C/c1ccc(-c2ccc([N+](=O)[O-])cc2Br)o1	0
COC(=O)CCC(=O)Nc1ccc(C(=O)c2ccccc2)cc1	3
Cc1ccc2c(c1)NC(c1ccc3c(c1)OCO3)C1=C(CC(c3ccccc3)CC1=O)N2 (stereo not given)	118*
CC(C1CC1)N(Cc1ccccc1)C(=O)Nc1cccc([N+](=O)[O-])c1 (stereo not given)	-30
COc1ccc(C2(CNC(=O)/C=C/c3ccccc3)CCCC2)cc1OC	-3
O=C1CC(=O)N(c2ccccc2)C(=S)N1	4
COc1ccc(C(=O)Nc2ccc(S(=O)(=O)Nc3cc(C)on3)cc2)c(OC)c1	110*
CCOC(=O)C1=CN(c2ccc(OCC)cc2)C=C(C(=O)OCC)C1c1ccccc1F	-8
Cc1ccc(N2C(=O)C(Cl)=C(Nc3cccc(C)c3C)C2=O)cc1	-6
CC1CCc2c(sc(NC(=O)c3ccccc3)c2C(N)=O)C1 (stereo not given)	2
O=C1C=C(NCCc2c[nH]c3ccccc23)CC(c2ccccc2)C1 (stereo not given)	29
CCOc1ccc(N(CC(=O)Nc2ccc(C)c(C)c2)S(=O)(=O)c2ccc(SC)cc2)cc1	-5
O=C1C(=O)c2ccccc2C(Cl)=C1Cl	-7
Cc1cccc(NC(=O)/C(C#N)=C\c2ccc(I)o2)c1C	-8
Cc1cc(=O)oc2cc(OCC(=O)Nc3sc4c(c3C(N)=O)CCC4)ccc12	78*
NC1=NC2(CCCC2)N=C(Nc2ccc(F)cc2F)N1	-8
COc1ccc(-c2c(C#N)c(N)n3c(nc4ccccc43)c2C#N)cc1OC	69*
O=C(O)c1cccc(-c2ccc(/C=N/Nc3ccc([N+](=O)[O-])cn3)o2)c1	90*
CCOC(=O)c1c(NC(=O)c2ccccc2)sc2c1CCN(Cc1ccccc1)C2	53
Cc1ccc(OCC(=O)Nc2cc([N+](=O)[O-])ccc2Cl)c(Br)c1	-13
